About 79,000 compounds went through this panel and 15% of them were active in at least one assay; those are over-represented in the sample as a whole. Unmarked numbers belong to inactive results. The source made the active and inactive calls. No stated cut-off is given here; in the data, active means growth inhibition above about 70%; inactive means the rest.

From PubChem BioAssay (NCI) come the findings set out here.

A short description of test [1]: NCI Yeast Anticancer Drug Screen. Data for the rad50 strain (AID 155).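 Further: 0% = growth of vehicle-only cultures of the same strain.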 The note with it: S. cerevisiae rad50 strain growth inhibition; at 50.0 µM; hits give high values. The method, boiled down: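 Cells are treated with compound, grown, and their growth is then scored against vehicle-only cultures of the same repair-deficient yeast strain.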
The nature of test [2]: NCI Yeast Anticancer Drug Screen. Data for the mec2-1 strain (AID 157). To be noted: S. cerevisiae mec2-1 strain, at 50.0 µM, hits give high values. The method, boiled down: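 mec2-1 yeast strain, carrying an alteration in DNA damage repair or cell cycle control, was exposed to compounds; growth inhibition was measured relative to vehicle-treated controls.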
The nature of test [3]: NCI Yeast Anticancer Drug Screen. Data for the sgs1 mgt1 strain (AID 161).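 Further: 0% = growth of cultures given vehicle only.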 To be noted: S. cerevisiae sgs1 mgt1 strain, at 50.0 µM, hits give high values. The method, boiled down:
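Compounds are added to genetically altered yeast, and growth is compared with cultures given vehicle alone to give percent inhibition.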

Test [4] in a line: NCI Yeast Anticancer Drug Screen. Data for the cln2 rad14 strain (AID 165).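 Further: 0% = growth equal to vehicle treated cultures.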 The note with it: S. cerevisiae cln2 rad14 strain, at 50.0 µM, hits give high values. In outline:
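Yeast carrying cln2 and rad14 alterations (cell cycle control and DNA damage repair) were exposed to compounds. Growth inhibition was measured against vehicle-treated controls.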

A short description of test [5]: NCI Yeast Anticancer Drug Screen. Data for the bub3 strain (AID 167). To be noted: S. cerevisiae bub3 mutant strain, at 50.0 µM, hits give high values. In outline: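 Part of a panel of yeast mutants defective in DNA damage repair or cell cycle regulation. Each strain is grown with compound, and inhibition is calculated relative to solvent-treated cultures.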
Test [6] is described as follows: NCI Yeast Anticancer Drug Screen. Data for the mlh1 rad18 strain (AID 175). The note with it: S. cerevisiae mlh1 rad18 strain growth inhibition; at 50.0 µM; hits give high values. In outline:
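Growth inhibition of the yeast strain was measured after compound exposure and expressed relative to vehicle-treated controls. The strain carries defined defects in DNA damage repair.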

In the case of `CCN(CC)CCNc1ccc(N)c2sc3ccccc3c(=O)c12`, the growth inhibition in test [1] is 8.45%; in test [2] it was 3.8%; in test [3], -18.7%; in test [4] it was -8.25%; in test [5] it was -37.6%; in test [6], -29.1%.

On to `CC/C(=N/Nc1cn[nH]c(=O)c1Cl)c1ccccc1`, for which the growth inhibition in test [1] was 4.6%; in test [2], -0.6%; in test [3], -0.5%; in test [4], -35.6%; in test [5], 19%; in test [6] it was -1.5%.

On to `O=C(NC(Cc1c[nH]c2ccccc12)(C(=O)O)C(=O)O)OCc1ccccc1`, for which the growth inhibition is 23.1% in test [1]; 15.1% in test [2]; 18.7% in test [3]; 29.1% in test [4]; 2.1% in test [5]; 17.8% in test [6].

Consider `O=c1c2c(-c3ccccc3)onc2n(-c2ccccc2)c(=O)n1-c1ccccc1`, for which the growth inhibition in test [1] was -20.4%; in test [2], 4.5%; in test [3], 13.2%; in test [4] it was -10.6%; in test [5], -4.2%; in test [6], 36.5%.

Consider `CC(O)CN(Cc1ccccc1)CC(C)O` (stereo unspecified), for which the growth inhibition was 8.1% in test [1]; 28.9% in test [2]; -6.7% in test [3]; -22.9% in test [4]; -3.5% in test [5]; -14.9% in test [6].

With `Oc1c(Cl)cccc1CN1CCOCC1`, the growth inhibition in test [1] is 26.1%; in test [2], 6.15%; in test [3], 30.5%; in test [4], 25.1%; in test [5] it was -9.35%; in test [6] it was 33%.

In the case of `NCC1OC(n2cnc3c(N)ncnc32)CC1O` (stereo unspecified), the growth inhibition in test [1] is -16.1%; in test [2] it was -2.75%; in test [3] it was -17.8%; in test [4], 0.65%; in test [5], -28.6%; in test [6], -7.85%.

Take `CCCCCOc1ccc(/C=C\C(=O)O)cc1`: the growth inhibition is 11.3% in test [1]; 2.55% in test [2]; -11.2% in test [3]; -6.75% in test [4]; -18.4% in test [5]; -6.35% in test [6].

As for `N#CCCCCN1CCCCC1`, the growth inhibition in test [1] is -4.85%; in test [2] it was -20.9%; in test [3] it was -9.95%; in test [4], 9.8%; in test [5], -14.6%; in test [6], 13.6%.

On to `CC(C)CC(=O)OC1=C(OC(=O)CC(C)C)C(=O)C(OC(=O)CC(C)C)=C(OC(=O)CC(C)C)C1=O`, for which the growth inhibition is 36.9% in test [1]; 15.3% in test [2]; 39.3% in test [3]; 29.6% in test [4]; 7.9% in test [5]; 25.3% in test [6].

For `c1cnc2c(c1)-n1cccc1C1(CCOCC1)NN2`, the growth inhibition in test [1] was -73.5%; in test [2] it was -30.2%; in test [3], -54.5%; in test [4], -11.3%; in test [5] it was -13.3%; in test [6], -40.9%.

In the case of `CCOC(=C\C=C\C1=[N+](C)c2ccccc2C1(C)C)/C=C/C=C1/N(C)c2ccccc2C1(C)C`, the growth inhibition in test [1] was 17.6%; in test [2] it was 87.6% (active); in test [3] it was 34.2%; in test [4], 82.5% (active); in test [5] it was 81.8% (active); in test [6], 27.6%.

Consider `CCCCCCOC(=O)C[n+]1ccc(C(N)=O)cc1`, for which the growth inhibition in test [1] is 2.45%; in test [2], 17.1%; in test [3] it was -15.2%; in test [4], -14.8%; in test [5], -18.8%; in test [6] it was -1.9%.

Regarding `CCC1(C)NN=C2C(=CC=C3NNC(C)(CC)N32)n2cccc21` (stereo unspecified), the growth inhibition was 36.9% in test [1]; 8.8% in test [2]; -19.1% in test [3]; 3.5% in test [4]; -2.65% in test [5]; 26.4% in test [6].

Regarding `COC(=O)[C@H]1O[C@H]1c1cccc[n+]1[O-]`, the growth inhibition in test [1] is 10.1%; in test [2] it was -2.4%; in test [3], 3.9%; in test [4], -24.6%; in test [5], 9.3%; in test [6] it was -0.9%.

With `CCN(CC)/N=C\c1c2ccccc2cc2ccccc12`, the growth inhibition was 19.8% in test [1]; 11.2% in test [2]; 7.7% in test [3]; 9.4% in test [4]; 13.3% in test [5]; 60.4% in test [6].

For the compound `O=C(O)c1c(O)c(O)cc2ccccc12`, the growth inhibition in test [1] was 24.1%; in test [2] it was -17.8%; in test [3] it was -13.4%; in test [4], -51.5%; in test [5], 25.6%; in test [6] it was 23.4%.

Turning to `Cc1cc(C)n(C2=NCCN2)n1`, the growth inhibition is -26.1% in test [1]; -33.7% in test [2]; -14.1% in test [3]; -33.2% in test [4]; 4.2% in test [5]; -17.6% in test [6].

In the case of `OCCOCn1nc(-c2ccccc2)nc1-c1cnccn1`, the growth inhibition was -13.4% in test [1]; -4.55% in test [2]; -20.3% in test [3]; -27.9% in test [4]; -38.1% in test [5]; -24.1% in test [6].

On to `CC(C)C1CC(C)(C)C2CC3OC(C(C)C)CC(C)(C)C3CC2O1` (stereo unspecified), for which the growth inhibition is -12.1% in test [1]; -3% in test [2]; 2.75% in test [3]; -2.65% in test [4]; -10.3% in test [5]; 1.35% in test [6].

For the compound `CCN1C(=O)/C(=C/c2ccc(OCC(=O)O)cc2)SC1=S`, the growth inhibition in test [1] was -6.9%; in test [2], -10.9%; in test [3], 0.35%; in test [4], -44.9%; in test [5] it was -2.2%; in test [6], -9.65%.
